Compound activity as filed in PubChem.
TDP1 cell CPT = DT40-hTDP1 cell growth loss with CPT | AID 686979 | 12% of 420,000 active | Potency, µM (highest dose often 46.2 µM), actives largely listed as inhibitors | chicken DT40 Tdp1-/-;hTDP1 cells + 20 nM CPT, ATP luminescence, 48 h; also: nearly all actives have a fitted effect of over 55% in size
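Chicken DT40 Tdp1-/- cells complemented with human TDP1, 400 cells/well, exposed to compounds plus 20 nM camptothecin for at least 48 h at 37 C; viability read as ATP content by CellTiter-Glo luminescence.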
ALOX12 inh = ALOX12 (human) lipoxygenase inhibition; purified 12hLO, xylenol orange hydroperoxide absorbance; Potency, µM (highest dose often 108 µM), hits mostly inhibitors; 1.1% of 580,000 active; AID 1671190
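Hydroperoxide product was detected by ferrous iron/xylenol orange as the 573 to 405 nm absorbance ratio. Arachidonic acid at 40 uM (final) was turned over for 30 min at room temperature by 150 nM human 12hLO, pH 7.0 Hepes buffer, after 15 min compound preincubation.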
RORg inh = inhibitors of mouse ROR gamma transcriptional activity; AID 2551; Potency, µM (titrated, usually from 53.6 µM), hits mostly inhibitors; Drosophila S2 Gal4-RORgamma UAS-luciferase reporter, 20 h; P51450; 5.4% of 310,000 active; also: nearly all actives have a fitted effect of over 60% in size
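Luciferase reporter read in Schneider cells carrying Gal4-RORγ (mouse) and UAS-Photinus luciferase; cells given compound 1 h before 700 uM copper sulfate induction, then incubated 20 h at ambient temperature.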
DT40 TDP1 no CPT = qHTS for Inhibitors of human tyrosyl-DNA phosphodiesterase 1 (TDP1): qHTS in cells in absence of CPT. DT40 Tdp1-/- hTDP1 cells, no CPT, ATP luminescence, 48 h. Potency, µM (series often up to 46.2 µM), most hits filed as inhibitors. 15% of 420,000 active. AID 686978, 2013; also: nearly all actives have a fitted effect of over 55% in size
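Chicken DT40 Tdp1-/- cells stably complemented with human TDP1 were seeded at 400 cells/well with DMSO in place of 20 nM camptothecin. After compound pinning, cells grew at least 48 hr at 37 °C; viability read by CellTiter-Glo luminescence.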
ELG1 DNA repair = ELG1-dependent DNA repair inhibition. HEK293T ELG1-luciferase reporter, luminescence, 16 h; DNA damage induced by 5-fluorouridine. Potency, µM (doses to about 46.1 µM), hits mostly inhibitors. 2.3% of 330,000 active; also: nearly all actives have a fitted effect of over 55% in size
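Cells (2,000 per well) received 5-fluorouridine plus test compound or DMSO and were incubated 16 hr at 37 °C, 5% CO2. Luciferase activity was read by luminescence 30 min after ONE-Glo addition; signal suppression marked inhibition of damage-induced ELG1 function.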
VP16 counter = inhibits Gal4-VP16 luciferase reporter, ROR gamma counter-screen; Drosophila S2 Gal4-VP16 UAS-luciferase, luminescence, 20 h; Potency, µM (titrated, usually from 53.6 µM), usual class: inhibitors; 3.5% of 310,000 active; AID 2546;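 also: Gal4-VP16 expression switched on by copper sulfate through the metallothionein promoter; nearly all actives have a fitted effect of over 50% in size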
Numbers stand for hits; . = inactive; ? = inconclusive; / = no result given. This is a sample that favours compounds with a hit; in the whole collection about 15% have one here. Calls follow the shape of the dose curve; as a rule, active = well fitted curve in the direction sought with a large enough effect; inconclusive = small, poorly fitted or top-dose-only effect, or another doubt; inactive = no such curve, though single readings can be large; an effect the other way counts as inactive or inconclusive.

SMILES | TDP1 cell CPT | ALOX12 inh | RORg inh | DT40 TDP1 no CPT | ELG1 DNA repair | VP16 counter
CCC(=O)N1CCN(c2ccc(Cl)cc2NC(=O)c2cccc([N+](=O)[O-])c2)CC1 | ? | . | . | ? | . | .
O=C(Nc1nc(N2C(=O)c3ccccc3C2=O)n(-c2ccccc2)n1)c1ccc(Cl)cc1 | . | . | 14.1µM | . | . | ?
Cc1ccc(/C=N/Nc2ccc(S(=O)(=O)Nc3ccc(Cl)cc3)cc2[N+](=O)[O-])cc1 | / | . | / | / | / | /
O=C1CC(c2ccccc2)N(C(=O)CNC(=O)c2ccc3cc[nH]c3c2)CCCCCN1 (centres undefined) | / | . | / | / | / | /
COCc1cc(C[C@@H]2CC[C@H](O)[C@@H](CNC(=O)c3ccccc3)O2)no1 | / | . | / | / | / | /
Cc1ccc(C(=O)NC(C)c2ccc(F)c(F)c2)s1 (centres undefined) | / | . | / | / | / | /
CCCc1cc(=O)[nH]c(SCC(=O)Nc2sc3c(c2C#N)CCC(C)C3)n1 (centres undefined) | . | 40µM | . | . | . | .
Cc1ccc(/C=N/n2c(-c3ccco3)n[nH]c2=S)s1 | . | ? | 8.9µM | ? | . | ?
Cc1ccccc1-n1ncc2c1CC(C)(C)CC2NC(=O)c1snnc1C (centres undefined) | ? | . | . | 26µM | . | .
Cc1ccc(Cl)cc1NC(=O)N[C@H](C)C(=O)O | / | . | / | / | / | /
COc1ccccc1Nc1nnc(SCc2cc(=O)n3ccsc3n2)s1 | ? | . | . | 23.1µM | . | .
CCCCN1CC(c2nc3ccccc3n2CCCCOc2cc(C)ccc2C)CC1=O (centres undefined) | 16.4µM | ? | / | 8.2µM | / | /
COc1cccc(C(=O)OCc2nc3ccccc3o2)c1O | / | . | / | / | / | /
CCN(CC)c1ccc(/C=N/NC(=O)c2ccoc2C)c(O)c1 | 13µM | . | 0.501µM | 3.26µM | ? | 3.55µM
COc1cccc(N=Cc2nc(-c3ccccc3)oc2OC(C)=O)c1 | . | . | . | . | ? | ?
COc1ccc(NC(=O)c2cc(CN3C(=O)c4ccccc4C3=O)ccc2OC)cn1 | ? | . | ? | ? | ? | ?
CCCCCCN1C[C@H](O)[C@@H](n2cc(COC(=O)c3ccccc3)nn2)C[C@@H]1c1ccc(C)cc1 | ? | ? | / | 16µM | / | /
COC(=O)c1ccccc1NC(=O)/C=C/c1cc(OC)c(OC)c(OC)c1 | 21µM | . | . | 21µM | ? | .
Clc1ccc(-c2csc3ncnc(N4CCc5ccccc5C4)c23)cc1 | ? | . | . | 21µM | . | .
NNc1nc2sc3c(c2c(=O)n1Cc1ccccc1)CCC3 | . | . | . | . | . | .
CN=c1scc(C)n1/N=C/c1cc(Br)c(O)c(Br)c1 | . | . | . | . | . | .
COc1ccc(Br)c(C(=O)Nc2cc3c(cc2N2CCCC2)n(C)c(=O)c(=O)n3C)c1 | 16µM | . | / | 21µM | / | /
CCCc1c(-c2ccccc2OC)ncn1CCc1ccccc1OC | / | . | / | / | / | /
O=C1N(Cc2cccnc2)C[C@@H]2C[C@@H](c3ccccc3C#Cc3ccccc3)N3CCC[C@@]123 | 29.1µM | . | . | 16.4µM | . | .
Cc1onc(-c2ccccc2)c1C(=O)N/N=C/C=C/c1ccccc1 | ? | . | 2.2µM | ? | ? | 3.2µM
SMILES | TDP1 cell CPT | ALOX12 inh | RORg inh | DT40 TDP1 no CPT | ELG1 DNA repair | VP16 counter
O=S(=O)(c1ccccc1)N1CCN(C(=S)NCCCN2CCOCC2)CC1 | . | . | . | . | . | .
O=C1Nc2ccccc2C2(CCN(C(=O)c3ccccc3)C2)O1 (centres undefined) | / | . | / | / | / | /
CCCC(NC(=O)c1ccc(Cl)nc1)c1ccccc1 (centres undefined) | / | . | / | / | / | /
CN(CCc1ccccc1)C(=O)c1ccc(NC(=O)Cc2ccc(NC(=O)C3CCN(C(=O)C4CCCCC4)CC3)cc2)cc1 | ? | . | / | 16.4µM | / | /
CC1=NN(C(=O)c2ccoc2C)C(O)(C(F)(F)F)C1 (centres undefined) | 2.9µM | . | 3.5µM | 2.3µM | ? | 10µM
COc1cc(OC)cc(-c2cc(N)n(S(=O)(=O)Cc3ccccc3)n2)c1 | ? | . | . | 18µM | ? | .
Cc1ccc(-c2nccn3cc(C(=O)N4CCN(C5CCN(C)CC5)CC4)nc23)cc1 | / | . | / | / | / | /
